PME-1 inh: blocks human protein phosphatase methylesterase 1 | Q9Y570 | recombinant PME-1, FP-Rh probe fluorescence polarization | inhibition, % at 5.9 µM | hit rate 0.53% among 320,000;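 active means inhibition above the campaign mean of all compounds plus 3 SD, cut at about 26% in these data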;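 further: competitive labeling of PME-1 active site by serine hydrolase directed probe; 0% = PME-1 with DMSO and 100% = wells lacking PME-1 enzyme; inhibitors block probe labeling so polarization falls and inhibition rises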
Target sequence (Q9Y570 whole entry, looked up): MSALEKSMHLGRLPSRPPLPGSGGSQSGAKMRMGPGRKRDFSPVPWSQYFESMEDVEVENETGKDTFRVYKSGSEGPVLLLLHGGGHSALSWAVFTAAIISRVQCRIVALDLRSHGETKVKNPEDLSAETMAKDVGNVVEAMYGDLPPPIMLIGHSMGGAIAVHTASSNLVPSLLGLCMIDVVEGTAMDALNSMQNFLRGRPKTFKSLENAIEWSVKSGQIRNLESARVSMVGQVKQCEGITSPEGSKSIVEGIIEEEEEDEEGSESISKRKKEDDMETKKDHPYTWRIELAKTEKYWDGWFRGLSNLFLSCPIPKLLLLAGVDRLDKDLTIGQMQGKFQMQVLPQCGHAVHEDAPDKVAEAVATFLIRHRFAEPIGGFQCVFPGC
Fam108B counter: counter-screen for RBBP9 inhibitors: inhibitors of mouse Fam108B; recombinant Fam108B, FP-Rh probe fluorescence polarization; inhibition, % at 9.51 µM; hit rate 0.33% among 300,000;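 active means inhibition above the screen mean inhibition plus 3 SD, computed separately per campaign, cut at about 18% in these data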;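 further: inhibitors lower polarization as less probe binds the enzyme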
LYPLA1 counter: counter-screen for PME1 inhibitors: inhibitors of human LYPLA1; O75608; recombinant LYPLA1, FP-Rh probe fluorescence polarization; inhibition, % at 5.9 µM; hit rate 0.16% among 320,000; AID 2174;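 active means inhibition above the mean of all tested compounds plus 3 SD, set per campaign, cut at about 14% in these data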;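 further: inhibitors block serine hydrolase probe labeling of LYPLA1 so polarization falls; 0% = enzyme with DMSO and 100% = wells lacking LYPLA1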
GSTO1 inh: counter-screen for RBBP9 inhibitors: inhibitors of human GSTO1 | P78417 | recombinant GSTO1, activity-based probe fluorescence polarization | inhibition, % at 5.96 µM | hit rate 1.1% among 300,000 | AID 1974;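 active means inhibition above the campaign mean inhibition plus 3 SD, cut at about 35% in these data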;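 further: 0% = GSTO1-1 with DMSO and 100% = wells lacking GSTO1-1 enzyme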
PAD4 FP inh: blocks human protein arginine deiminase 4; recombinant PAD4, RCA probe fluorescence polarization; inhibition, % at 6.36 µM; hit rate 0.41% among 330,000; AID 485272;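 active means percent inhibition above a cutoff equal to the mean of all tested compounds plus 3 SD, cut at about 15% in these data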;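 further: 0% = PAD4 with RCA probe and DMSO and 100% = probe without PAD4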
LYPLA2 counter: blocks human lysophospholipase 2, a PME1 counter-screen; O95372; recombinant LYPLA2, FP-Rh probe fluorescence polarization; inhibition, % at 5.9 µM; hit rate 0.38% among 320,000;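 active means inhibition above the screen-wide mean plus 3 SD, limit set per campaign, cut at about 26% in these data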;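 further: 0% = LYPLA2 with DMSO and 100% = wells lacking LYPLA2 enzyme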
Target sequence (O95372 whole entry, looked up): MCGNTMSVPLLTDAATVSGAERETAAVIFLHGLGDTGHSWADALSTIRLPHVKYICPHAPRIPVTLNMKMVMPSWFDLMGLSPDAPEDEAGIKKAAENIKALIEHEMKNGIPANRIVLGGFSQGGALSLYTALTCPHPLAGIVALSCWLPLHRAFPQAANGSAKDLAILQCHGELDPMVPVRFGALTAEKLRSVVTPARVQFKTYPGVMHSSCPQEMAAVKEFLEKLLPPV
GSTO1 confirm: GSTO1 (human) inhibition, confirmation. shares compounds with GSTO1 inh. recombinant GSTO1, probe fluorescence polarization. inhibition, % at 5.96 µM. hit rate 54% among 2,400;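 active means inhibition above the primary screen's cutoff, its mean inhibition plus 3 SD, cut at about 35% in these data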;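 further: loss of polarization as inhibitors block binding of rhodamine sulfonate ester activity probe; 0% = GSTO1 with DMSO and 100% = wells lacking GSTO1 enzyme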
GSTO1 recomb ABPP: inhibitors of recombinant human GSTO1 | shares compounds with GSTO1 inh | inhibition, % at 1 µM | AID 463110 | gel ABPP SE-Rh probe fluorescence | hit rate 30% among 130;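 active means inhibition of the enzyme GSTO1 above about 75%, limit read from the data; inactive means inhibition below that limit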
Active calls of the source: *; x = not tested or not shown. This is a sample that favours compounds with a hit; in the whole collection about 1.8% have one here.

SMILES | PME-1 inh | Fam108B counter | LYPLA1 counter | GSTO1 inh | PAD4 FP inh | LYPLA2 counter | GSTO1 confirm | others
COCCCn1c(N)c(C(=O)NCCC(C)C)c2nc3ccccc3nc21 | 7 | 2 | -6 | 39* | -10 | -9 | 64*
Cc1cc(N=Nc2ccccc2C)ccc1N | 8 | -1 | 1 | -4 | -5 | 6 | x
Nc1c(C(=O)NCc2ccco2)c2nc3ccccc3nc2n1Cc1ccccc1 | 6 | -2 | -3 | -2 | -4 | -3 | x
O=C1NC(=O)N(Cc2ccco2)C(=O)/C1=C/c1ccc(-c2cccc([N+](=O)[O-])c2)o1 | -2 | 16 | 1 | 40* | 0 | 5 | 27
COP(=O)(OC)C(NC(=O)/C=C/c1ccccc1)C(Cl)(Cl)Cl (stereo not drawn) | 2 | 1 | 2 | 39* | -5 | -2 | 69*
COc1ccc2c3c1OC1C(=O)CC[C@@]4(O)[C@@H](C2)N(CC2CC2)CC[C@]314 (stereo partly drawn) | x | x | x | x | -9 | x | x
Cn1ccc(NC(=O)CCl)n1 | -1 | -2 | 4 | 62* | -2 | 2 | 85*
CCN(CC)c1ccc(N=Cc2c(O)n(Cc3ccccc3)c(=O)[nH]c2=O)cc1 | 2 | 2 | -2 | 6 | -14 | -2 | x
CCCCn1c(O)c(C(C)=NCc2ccco2)c(=O)[nH]c1=O | 3 | -2 | -2 | 4 | 4 | -4 | x
Nc1cc2nc3ccccc3nc2cc1N | 17 | 10 | -6 | 56* | -4 | -5 | 41*
c1cncc(C2CCCCN2)c1 (stereo not drawn) | -7 | 6 | 2 | 3 | -4 | 2 | x
CCOC(=O)C(NC(=O)CCl)(Nc1ccc(C(O)(C(=O)OCC)C(F)(F)F)cc1)C(F)(F)F (stereo not drawn) | 4 | -1 | -2 | 53* | 0 | 0 | 74*
COC(=O)C1=C(c2ccc(S(C)(=O)=O)cc2)C[C@@H]2CC[C@H]1N2C(=O)N1CCC(O)CC1 | 0 | 7 | 0 | 6 | -1 | 8 | x
Cc1ccc(S(=O)(=O)N2CC2(C)CCl)cc1 (stereo not drawn) | -3 | -3 | 2 | 44* | -4 | -1 | 67* | GSTO1 recomb ABPP=11
Cc1c(N=Nc2c(O)[nH]c(=S)[nH]c2=O)c(=O)n(-c2ccccc2)n1C | -11 | -4 | -1 | 57* | 3 | 1 | 6
Cc1nc(Cl)sc1C(=O)Nc1ccc2ccccc2c1 | -12 | -3 | -7 | 55* | 2 | -3 | 54*
O=C(Nc1nccs1)C(Cl)(Cl)Cl | -5 | 6 | 7 | 1 | -8 | 7 | x
CNCCc1ccc(O)c(O)c1 | 0 | -1 | -2 | 73* | -5 | 2 | 8
CCCCOCCCn1c(N)c(C(=O)OCCOC)c2nc3ccccc3nc21 | -2 | 3 | -1 | 38* | -11 | -7 | 35*
COc1cccc(N2C(=O)NC(=O)/C(=C/c3ccc([N+](=O)[O-])s3)C2=O)c1 | 3 | 9 | -3 | 44* | -7 | -6 | 36*
COC(=O)C1=C(c2ccc(S(C)(=O)=O)cc2)C[C@@H]2CC[C@H]1N2C(=O)NCCO | 2 | 0 | 0 | 3 | 0 | -1 | x
CCOC(=O)c1c(N)n(CCCOC(=O)c2ccco2)c2nc3ccccc3nc12 | 3 | 6 | 4 | 33 | -3 | 1 | x
COc1ccc(Cn2c(N)c(C(=O)NCc3ccco3)c3nc4ccccc4nc32)cc1 | -10 | 2 | -18 | 24 | -10 | -12 | x
N[C@@H](CCl)C(=O)O | -5 | 3 | 0 | 3 | 5 | 2 | x
CCN1CCC(O)(c2ccccc2)C(C(=O)c2ccccc2)C1 (stereo not drawn) | 1 | 8 | 6 | 0 | -2 | 3 | x
SMILES | PME-1 inh | Fam108B counter | LYPLA1 counter | GSTO1 inh | PAD4 FP inh | LYPLA2 counter | GSTO1 confirm | others
CCCOC(=O)c1c(N)n(Cc2cccs2)c2nc3ccccc3nc12 | 9 | -1 | -6 | 42* | -19 | -4 | -2
COc1cc2c(cc1O)C[C@H]1NCCc3cc4c(c-2c31)OCO4 | -5 | 9 | -4 | 55* | 2 | -6 | 21
COC(=O)C1=C(c2ccccc2)C[C@@H]2CC[C@H]1N2C(=O)NCCO | 2 | -2 | -1 | 3 | -1 | -5 | x
COC(=O)C1=C(c2ccc(Cl)c(C(F)(F)F)c2)C[C@@H]2CC[C@H]1N2C(=O)NCc1ccc2c(c1)OCO2 | -5 | x | -1 | x | -2 | -4 | x
COC(=O)c1cn(C(=O)c2cccc3ccccc23)c2ccccc12 | -2 | -6 | -3 | -2 | 4 | -1 | x
CC1(C)N2CC3([N+](=O)[O-])CN1CC([N+](=O)[O-])(C2)C3 | -3 | -2 | -4 | 8 | 2 | 2 | x
CC(=NCc1cccnc1)c1c(O)n(-c2ccccc2)c(=O)[nH]c1=O | 5 | -1 | 1 | 4 | -7 | 0 | x
C=CCN1CCc2cccc3c2[C@H]1Cc1ccc(O)c(O)c1-3 | 1 | 0 | -6 | 87* | -6 | -6 | 17
Oc1ccccc1-[n+]1c(-c2ccccc2)cc(-c2ccccc2)c(O)c1-c1ccccc1 | 2 | 3 | -3 | 14 | -1 | -4 | x
CC(C)OC(=O)c1c(N)n(CC2CCCO2)c2nc3ccccc3nc12 (stereo not drawn) | -3 | -1 | 0 | 45* | -16 | -3 | 5
Cc1ccsc1C(=O)C1CCCN(Cc2ccc(-n3cccn3)cc2)C1 (stereo not drawn) | 1 | -5 | -2 | 4 | 0 | 1 | x
Cc1ccc(S(=O)(=O)N2CN3CCN(C3)C2)cc1 | 4 | 3 | 1 | 2 | 0 | 4 | x
COC(=O)C(O)(c1c(C)[nH]n(-c2ccccc2)c1=O)C(F)(F)F (stereo not drawn) | 1 | 2 | 2 | 50* | 4 | 9 | 52*
CCOP(=O)(Oc1ccccc1)c1c([N+](=O)[O-])cc(C(F)(F)F)cc1[N+](=O)[O-] (stereo not drawn) | 1 | 3 | -6 | 10 | -3 | -5 | x
Cc1cc(NC(=O)CCl)nn1C | 1 | 1 | 1 | 85* | 1 | 2 | 86*
CCN(CC)c1ccc(N=Cc2c(O)[nH]c(=O)[nH]c2=O)cc1 | 8 | -1 | 5 | 56* | 26* | 6 | 1
Cc1cc(=O)[nH]c(CCl)n1 | 3 | -1 | 1 | 67* | -4 | 1 | 90* | GSTO1 recomb ABPP=14
NP(=O)(OCC(F)(F)F)Oc1cccc2ccccc12 (stereo not drawn) | 15 | -3 | 0 | 0 | -4 | 0 | x
O=[N+]([O-])c1cc(S(=O)(=O)c2ccc(O)c([N+](=O)[O-])c2)ccc1O | -1 | 16 | 0 | 40* | -6 | 7 | 49*
CCCCn1c(N)c(C(=O)OCCOC)c2nc3ccccc3nc21 | 8 | -1 | 2 | 17 | -5 | 0 | x
